C-LANA FP – inhibitors of KSHV LANA C-terminal domain DNA binding | MBP-C-LANA/FAM-LBS DNA binding, fluorescence polarization | inhibition, % at 9 µM | hit rate 0.078% among 340,000;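 active = highest replicate inhibition at or above 60% at 9 µM, even if other replicates fall short; inactive = all replicates below 60% inhibition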;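 also: 0% = neutral control wells and 100% = 4 µM acridine orange control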
cardiac RTF act – cardiac RTF calcium sensitization. IANBD-labeled TnC RTF fluorescence at EC20 calcium; 0% EC20 calcium, 100% full calcium. activation, % at 7.2 µM. hit rate 0.24% among 340,000. AID 493008;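 active = activation above the mean over all tested compounds plus 3 SD, cut at about 30% in these data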;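 also: rise in fluorescence read as greater calcium sensitivity of cardiac thin filaments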
Keap1-Nrf2 PPI – Keap1-Nrf2 (human) interaction inhibition; Keap1 Kelch-Nrf2 peptide fluorescence polarization, 1536-well; hit rate 0.15% among 340,000; inhibition, % at 9.4 µM; Q14145; in the data active = inhibition above about 12%;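 also: human Keap1 Kelch domain with fluorescein labeled Nrf2 9mer peptide probe; 0% = neutral control wells and 100% = peptide positive control; higher means more block of Keap1 binding to Nrf2 peptide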
Target sequence (Q14145 whole entry, looked up, the tested form may be a part): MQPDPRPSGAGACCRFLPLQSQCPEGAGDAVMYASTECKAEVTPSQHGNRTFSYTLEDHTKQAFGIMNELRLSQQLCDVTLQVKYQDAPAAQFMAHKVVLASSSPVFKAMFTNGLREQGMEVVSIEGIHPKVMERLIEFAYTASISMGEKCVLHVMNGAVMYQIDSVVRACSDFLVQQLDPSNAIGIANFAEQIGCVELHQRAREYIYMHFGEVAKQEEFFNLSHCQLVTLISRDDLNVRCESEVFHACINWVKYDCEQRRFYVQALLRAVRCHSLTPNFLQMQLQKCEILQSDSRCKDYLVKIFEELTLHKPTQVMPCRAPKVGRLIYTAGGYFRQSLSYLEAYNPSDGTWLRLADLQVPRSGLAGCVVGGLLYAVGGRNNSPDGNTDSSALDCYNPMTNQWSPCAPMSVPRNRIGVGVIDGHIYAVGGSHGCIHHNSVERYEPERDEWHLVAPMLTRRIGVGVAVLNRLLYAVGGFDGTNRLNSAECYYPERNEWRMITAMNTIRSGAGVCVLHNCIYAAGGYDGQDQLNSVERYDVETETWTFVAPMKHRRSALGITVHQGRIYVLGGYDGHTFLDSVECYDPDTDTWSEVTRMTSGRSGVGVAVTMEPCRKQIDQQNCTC
CRFBP-R2 block – CRF-BP/CRF-R2 complex antagonism; inhibition, % at 11.8 µM; HEK293 CRF-R2/CRF-BP, CRF-induced calcium fluorescence; hit rate 0.59% among 350,000;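 active = inhibition of the ligand-induced calcium signal above about 50% at the single tested concentration, limit read from the data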
CRFR2-BP ag – CRF-BP/CRF-R2 complex agonism | activation, % at 13.2 µM | HEK293 CRF-R2/CRF-BP, calcium dye fluorescence (FLIPR); percent of saturating CRF peptide response | hit rate 0.46% among 350,000;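 active = activation of at least 50%, plus an integration ratio under a set limit after plate pattern correction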;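 also: plate controls were neutral control wells without compound for no effect and CRF at EC100 for full effect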
Cardiac RTF inh – cardiac RTF calcium desensitization. inhibition, % at 7.15 µM. hit rate 0.12% among 340,000. IANBD-labeled cardiac RTF, Ca2+ fluorescence. P19429+P45379. AID 493244;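 active = inhibition above the mean inhibition of all tested compounds plus 3 SD, cut at about 17% in these data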;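 also: assay run at fixed EC70 calcium of 1.6 mM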
An asterisk follows results filed as active. Rows were chosen to be rich in hits. Some 1.3% of all compounds tested hit in one or more screens of this group.

For COc1ccc(NC(=O)c2cc3ccccc3oc2=O)c(OC)c1 the results were C-LANA FP 0, cardiac RTF act 4, Keap1-Nrf2 PPI -2, CRFBP-R2 block 3, CRFR2-BP ag -1 and Cardiac RTF inh -10.
For Cc1ccn2cc(CSc3ccccc3N)nc2c1 the results were C-LANA FP 1, cardiac RTF act -1, Keap1-Nrf2 PPI 2, CRFBP-R2 block 61*, CRFR2-BP ag -6 and Cardiac RTF inh 4.
`CCOc1ccc(NC(=O)/C(C#N)=C/c2ccc(N3CCCC3)c(C)c2)cc1` gave C-LANA FP 2, cardiac RTF act 67*, Keap1-Nrf2 PPI -6, CRFBP-R2 block -135, CRFR2-BP ag 119* and Cardiac RTF inh -51.
Screening O=C(Nc1cccnc1)c1ccc(-c2ccc(Cl)cc2)o1 returned C-LANA FP 0, cardiac RTF act 3, Keap1-Nrf2 PPI -7, CRFBP-R2 block 57*, CRFR2-BP ag -1 and Cardiac RTF inh -3.
For COc1ccc(N=C2S/C(=C\c3ccc(N4CCOCC4)o3)C(=O)N2CCc2c[nH]c3ccccc23)cc1 the results were C-LANA FP 1, cardiac RTF act 32*, Keap1-Nrf2 PPI -5 and Cardiac RTF inh -28.
Screening CCOC(=O)C1=C(C)OC(=Cc2ccccc2)C1=O returned CRFBP-R2 block 1 and CRFR2-BP ag -2.
`O=C1CCCc2cc3c(ccc4ccccc43)cc21` gave C-LANA FP -2, cardiac RTF act 2, Keap1-Nrf2 PPI -1, CRFBP-R2 block -1, CRFR2-BP ag 1 and Cardiac RTF inh 9.
`COC(=O)c1c(NC(=O)CN2CCC3(O)CCCCC3C2c2ccccc2OC)sc(C)c1C` (centres undefined) gave C-LANA FP -1, cardiac RTF act 4, Keap1-Nrf2 PPI -5, CRFBP-R2 block -80, CRFR2-BP ag 53* and Cardiac RTF inh -6.
For COc1ccc(-c2nc(CN3CCCCC3c3cccnc3)c(C)o2)c(F)c1 (centres undefined) the results were C-LANA FP -2, cardiac RTF act 3, Keap1-Nrf2 PPI -3, CRFBP-R2 block -6, CRFR2-BP ag 0 and Cardiac RTF inh -10.
CCCCCN1C=CC=C/C1=C\C=C(C#N)C#N was read as CRFBP-R2 block -22 and CRFR2-BP ag 19.
Screening Cn1c2ccccc2c(=O)c2c(=O)n(C3CCCCC3)c(-c3ccco3)nc21 returned C-LANA FP 1, cardiac RTF act -3, Keap1-Nrf2 PPI -5, CRFBP-R2 block 33, CRFR2-BP ag 99* and Cardiac RTF inh -1.
Cc1cccc(NC(=O)c2ccccc2O)c1C was read as C-LANA FP 0, cardiac RTF act -5, Keap1-Nrf2 PPI -7, CRFBP-R2 block 31, CRFR2-BP ag 21 and Cardiac RTF inh -11.
`CC1=CC(=C(C#N)C#N)C=C(C)N1CCN1CCN(C(=O)Nc2cccc(Cl)c2)CC1` gave C-LANA FP 1, cardiac RTF act -4, Keap1-Nrf2 PPI 0, CRFBP-R2 block 1, CRFR2-BP ag 1 and Cardiac RTF inh -10.
`COc1cc(/C=C/C(=O)OCC(=O)N(CC(C)C)c2c(N)n(Cc3ccccc3)c(=O)[nH]c2=O)ccc1O` gave C-LANA FP 2, cardiac RTF act -5, Keap1-Nrf2 PPI 3, CRFBP-R2 block -41, CRFR2-BP ag 120* and Cardiac RTF inh -3.
Screening NC(=O)COC(=O)c1ccc(Oc2ccccc2)cc1 returned C-LANA FP 0, cardiac RTF act 9, Keap1-Nrf2 PPI -1, CRFBP-R2 block 13, CRFR2-BP ag 0 and Cardiac RTF inh 2.
CCn1cc(C2=NOC(C(=O)Nc3ccccc3C(=O)OC)C2)c(C)n1 (centres undefined) was read as C-LANA FP 0, cardiac RTF act 2, Keap1-Nrf2 PPI -2, CRFBP-R2 block 52*, CRFR2-BP ag -5 and Cardiac RTF inh -4.
